Values joined by “and” are separate entries in the source; they are usually repeats but may differ in a detail not shown here. Equal values may be shown once. Inconclusive results are not listed. For part of these data: Potency and affinity values are given separately. Active and inactive are the calls of the source. Rule as the data show it, unless noted: active = parasite load remaining mostly below about 12% (no sharp cut-off); inactive = mostly above about 10%.
Tests used:
[1] = liver-stage malaria parasite growth inhibition, primary screen, cell-based, HepG2, luciferase luminescence, HepG2 viability (AID 624349);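 also: 100% = mean of DMSO negative control wells on the same plate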; conditions: P. berghei liver stage in HepG2, luciferase luminescence, concentration not given here; parasite load remaining: stronger effect = lower value; viability: measured here: HepG2 viability without parasites
[2] = differential killing of epithelial or mesenchymal cells, primary screen, imaging, PC-3E GFP, TEM4-18 mCherry, co-culture (AID 1345086;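 active = compounds killing one labelled cell type while sparing the other, by normalised counts and ratio limits, not self-fluorescent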;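 as to all read-outs here: cells exposed to compound for 72 h before imaging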;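 as to red/green cell ratio (normalised): normalised mesenchymal count divided by normalised epithelial count so high means epithelial killing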); conditions: imaging cell counts, at 1 µM; for red/green cell ratio (normalised): actives lie on both sides, counts scaled to control wells, 1 = unselective
[3] = growth inhibition of DIPG glioma cells, dose response, cell-based, SU-DIPG-XVII, MIPE5.0, CellTiter-Glo, qHTS (AID 1347060; cut-off not given, nearly all actives have AC50 up to about 26 µM); conditions: SU-DIPG-XVII viability, CellTiter-Glo ATP luminescence
[4] = growth inhibition of DIPG glioma cells, dose response, cell-based, SU-DIPG-XIII, MIPE4.0, CellTiter-Glo, qHTS (AID 1347061; cut-off not given, nearly all actives have AC50 up to about 37 µM;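 also: cells exposed to compound for 48 hours before readout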); conditions: SU-DIPG-XIII viability, CellTiter-Glo ATP luminescence
[5] = growth inhibition of DIPG glioma cells, dose response, cell-based, JHH-DIPG-1, MIPE4.0, CellTiter-Glo, qHTS (AID 1347062; cut-off not given, nearly all actives have AC50 up to about 27 µM); conditions: JHH-DIPG-1 viability, CellTiter-Glo ATP luminescence
[6] = growth inhibition of DIPG glioma cells, dose response, cell-based, SU-DIPG-IV, MIPE4.0, CellTiter-Glo, qHTS (AID 1347063; cut-off not given, nearly all actives have AC50 up to about 30 µM;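 also: compound exposure lasted 48 hours before the viability readout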); conditions: SU-DIPG-IV viability, CellTiter-Glo ATP luminescence
[7] = viability loss in pontine glioma line – cell-based, SU-DIPG-XXV, MIPE5.0, CellTiter-Glo, qHTS, dose response (AID 1347065; cut-off not given, nearly all actives have AC50 up to about 26 µM;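 also: cells exposed to compound for 48 hours before ATP readout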); conditions: CellTiter-Glo ATP luminescence
[8] = SU-DIPG-VI glioma cell viability, MIPE4.0 library, CellTiter-Glo luminescence, qHTS (AID 1347066; cut-off not given, nearly all actives have AC50 up to about 30 µM;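 also: cells exposed to compound for 48 hours before readout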); conditions: CellTiter-Glo ATP luminescence
[9] = JHH-DIPG-1 glioma cell viability, MIPE5.0 library, CellTiter-Glo luminescence, qHTS (AID 1347067; cut-off not given, nearly all actives have AC50 up to about 26 µM;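 also: cells exposed to compound for 48 hours before readout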); conditions: JHH-DIPG-1 glioma viability, CellTiter-Glo ATP luminescence
[10] = SU-DIPG-XXV glioma cell viability, MIPE5.0 library, qHTS (AID 1347068; cut-off not given, nearly all actives have IC50 up to about 30 µM)
[11] = sensitizers of A549 cells to miR-34 induction, primary screen, imaging, A549 dox-inducible miR-34, nuclei and caspase counts (AID 1347080;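 active = compounds whose cell count with miR-34 switched on is under 0.7 times the count with it off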); conditions: A549 miR-34 inducible, Hoechst nuclei count, 48 h
[12] = hESC survival regulators, cell-based (AID 493140; call rule not given here;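 also: cells exposed to compounds for four days before counting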); conditions: human embryonic stem cell survival screen; stronger effect = higher value
[13] = growth inhibition of DIPG glioma cells, dose response, cell-based, SU-DIPG-XIII, MIPE5.0, CellTiter-Glo, qHTS (AID 1347064; cut-off not given, nearly all actives have AC50 up to about 23 µM); conditions: SU-DIPG-XIII viability, CellTiter-Glo ATP luminescence
[14] = polyglutamine-triggered caspase-3 activation inhibitors, cell-based (AID 1583); conditions: polyglutamine-induced caspase-3 activation, cell assay; stronger effect = higher value;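 tested at 10 µM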
[15] = suppressors of polyQ aggregation in yeast, 75Q-TubU reporter (AID 1593); conditions: Yeast 75Q polyglutamine aggregation reporter
[16] = rescue of polyQ-huntingtin neuronal dysfunction in worms, whole organism, C. elegans mechanosensory neurons, N-terminal huntingtin (AID 1599); conditions: touch response, stronger effect = higher value
[17] = inhibitors of mitochondrial cytochrome c release, biochemical, purified mitochondria (AID 1603); conditions: stronger effect = lower value;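 also: mouse liver mitochondria challenged with calcium chloride; signal normalized to the plate average as 100%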
[18] = inhibitors of polyQ protein aggregation (AID 1604); conditions: polyglutamine-induced protein aggregation inhibition assay; stronger effect = higher value; tested at 2.5 µM
[19] = enhancers of glutamate uptake in motor neurons, MN-1 cell line (AID 1612); conditions: MN-1 motor neuron cells, stronger effect = higher value;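 also: tested at 1 µM final; 0% = mean of DMSO vehicle wells on each plate; positive means more glutamate uptake than control and negative means less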
[20] = reducers of polyQ inclusions in PC12 cells, cell-based, NGF-treated PC12, GFPQ80 (AID 1614); conditions: PC12 NGF-treated GFP-polyQ80 inclusion reduction;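 also: lower means fewer inclusions and 0 means no inclusions at all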
[21] = suppressors of polyglutamine aggregation in yeast, 75Q-TubH (AID 1616); conditions: S. cerevisiae 75Q-TubH polyglutamine aggregation suppression; stronger effect = higher value
[22] = survival rescue of mitochondrial mutant cells in low glucose, primary screen, MELAS cybrids, Rieske KO mouse fibroblasts, CellTiter-Glo (AID 1508586;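 active = mean z-score across replicates of 1.96 or higher in either the MELAS or the Rieske mutant cell line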;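 also: z relative to plate mean and SD of compound and empty wells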)
[23] = measured here: epithelial PC-3E GFP cell survival
[24] = measured here: mesenchymal TEM4-18 mCherry cell survival
[25] = stronger effect = lower value, cell number ratio, induced over uninduced
[26] = measured here: relative caspase fold change +Dox/-Dox
[27] = measured here: total cells with miR-34 induction, stronger effect = lower value
[28] = measured here: total cells without miR-34 induction

Question: Which parasite load remaining [1] does the source give for `CC(NCCc1ccc(O)cc1)C(O)c1ccc(O)cc1` (stereo not drawn) here?
Answer: 92.5% (inactive) and 43.7% (inactive)

Question: What about the viability [1] of the same compound?
Answer: 69.7% and 91.3%

Question: What about the red/green cell ratio (normalised) [2] of the same compound?
Answer: 1.16 (inactive)

Question: What about the normalised cell number [2, 23] of the same compound?
Answer: 0.9

Question: And the normalised cell number [2, 24]?
Answer: 1.05

Question: And the outcome [3]?
Answer: inactive

Question: What about the outcome [4] of the same compound?
Answer: inactive

Question: And the outcome [5]?
Answer: inactive

Question: What about the outcome [6] of the same compound?
Answer: inactive

Question: And the outcome [7]?
Answer: inactive

Question: What about the outcome [8] of the same compound?
Answer: inactive

Question: What about the outcome [9] of the same compound?
Answer: inactive

Question: What about the outcome [10] of the same compound?
Answer: inactive

Question: And the fold change [11, 25]?
Answer: 0.955 (inactive)

Question: And the fold change [11, 26]?
Answer: 3.65

Question: What about the cell count [11, 27] of the same compound?
Answer: 12000

Question: And the cell count [11, 28]?
Answer: 12600

Question: Which red/green cell ratio (normalised) [2] does the source give for `CC1(C)C2CCC1(CS(=O)(=O)O)C(=O)/C2=C\c1ccc(/C=C2\C(=O)C3(CS(=O)(=O)O)CCC2C3(C)C)cc1` here?
Answer: 0.78 (inactive)

Question: And the normalised cell number [2, 23]?
Answer: 1.44

Question: What about the normalised cell number [2, 24] of the same compound?
Answer: 1.12

Question: What about the fold change [11, 25] of the same compound?
Answer: 0.905 (inactive)

Question: And the fold change [11, 26]?
Answer: 1.03

Question: What about the cell count [11, 27] of the same compound?
Answer: 8090

Question: What about the cell count [11, 28] of the same compound?
Answer: 8940

Question: What does the source list for `Cc1cc2nc3c(=O)[nH]c(=O)nc-3n(CC(O)C(O)C(O)CO)c2cc1C` (stereo not drawn)?
Answer: survival [12]: 1.58 (inactive); parasite load remaining [1]: 149% (inactive) and 66% (inactive) and 85.7% (inactive); viability [1]: 87.6% and 75.7% and 118%; red/green cell ratio (normalised) [2]: 0.96 (inactive); normalised cell number [2, 23]: 1.14; normalised cell number [2, 24]: 1.1; outcome [3]: inactive; outcome [4]: inactive; outcome [5]: inactive; outcome [13]: inactive; outcome [7]: inactive; outcome [8]: inactive; outcome [9]: inactive; fold change [11, 25]: 0.948 (inactive); fold change [11, 26]: 3.38; cell count [11, 27]: 12400; cell count [11, 28]: 13100

Question: For `COc1ccc(C2Sc3ccccc3N(CCN(C)C)C(=O)C2OC(C)=O)cc1` (stereo not drawn), which inhibition [14] is on record?
Answer: 5.24%

Question: What about the score [15] of the same compound?
Answer: 1.09

Question: What about the rescue above control [16] of the same compound?
Answer: -7.88

Question: And the cytochrome c release ratio [17]?
Answer: 1.1

Question: And the inhibition of aggregation [18]?
Answer: 45.9%

Question: What about the glutamate uptake change [19] of the same compound?
Answer: 4.81%

Question: What about the inclusion score [20] of the same compound?
Answer: 2

Question: What about the aggregation suppression score [21] of the same compound?
Answer: 0.716

Question: What about the parasite load remaining [1] of the same compound?
Answer: 163% (inactive) and 58.1% (inactive)

Question: What about the viability [1] of the same compound?
Answer: 88.6% and 96.1%

Question: And the red/green cell ratio (normalised) [2]?
Answer: 1.25 (inactive)

Question: What about the normalised cell number [2, 23] of the same compound?
Answer: 0.98

Question: What about the normalised cell number [2, 24] of the same compound?
Answer: 1.22

Question: What about the outcome [5] of the same compound?
Answer: inactive

Question: What about the outcome [6] of the same compound?
Answer: inactive

Question: And the outcome [8]?
Answer: inactive

Question: And the fold change [11, 25]?
Answer: 0.937 (inactive) and 0.887 (inactive)

Question: And the fold change [11, 26]?
Answer: 0.646 and 4.46

Question: What about the cell count [11, 27] of the same compound?
Answer: 7800 and 11500

Question: And the cell count [11, 28]?
Answer: 8320 and 13000

Question: What about the z-score ([22]; MELAS cybrid survival, CellTiter-Glo 48 h, stronger effect = higher value) of the same compound?
Answer: -0.332 (inactive)

Question: And the z-score ([22]; Rieske KO mouse fibroblast survival, CellTiter-Glo 72 h)?
Answer: -0.2

From PubChem BioAssay
